Tau fibril FP: tau fibrillization inhibition (FP); 0.39% of 280,000 active; K18 P301L tau heparin fibrillization, Alexa594 FP, 6 h; P10636; Potency, µM (highest dose often 57.7 µM), for the others: at the highest dose activity, negative = inhibition, usual class: inhibitors; AID 1468; further: potency means the concentration at half of the fitted maximal effect; nearly all actives have a fitted effect of over 55% in size
Target sequence (P10636 561-689 P618L limits assumed): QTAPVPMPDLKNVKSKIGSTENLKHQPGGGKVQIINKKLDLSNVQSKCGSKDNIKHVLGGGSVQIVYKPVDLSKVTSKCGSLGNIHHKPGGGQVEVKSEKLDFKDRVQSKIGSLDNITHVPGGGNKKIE
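Steps: dispense K18 P301L tau (15 uM plus 0.24 uM Alexa 594 tracer, final) in pH 7 sodium acetate; add compound; add heparin (20 uM final); incubate 6 hr, 37 C; add ThT (30 uM final); after 1 hr ambient, read FP.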
Tau fluor cs: counter-screen for tau fibril formation inhibitors; tau K18 P301L Alexa594 fluorescence, heparin fibrillization; Potency, µM (highest dose often 57.7 µM), for inactives: at the highest dose activity change, negative = decrease; 0.93% of 280,000 active; AID 1463; further: potency means the concentration at half of the fitted maximal effect; nearly all actives have a fitted effect of over 55% in size
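Human K18 P301L tau (15 uM unlabeled plus 0.24 uM Alexa 594-labeled, final) in 100 mM sodium acetate pH 7 was mixed with compound and 20 uM heparin and incubated 6 hr at 37 C.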
Tau fibril ThT: inhibitors of human tau fibril formation, thioflavin T binding. recombinant tau K18 P301L (four-repeat tau fragment), heparin-induced fibrillization, ThT fluorescence. Potency, µM (doses to about 57.4 µM), without a hit: at the highest dose activity, negative = inhibition, most hits filed as inhibitors. P10636. 2.1% of 270,000 active; further: potency means the concentration at half of the fitted maximal effect; nearly all actives have a fitted effect of over 55% in size
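Heparin-induced (20 uM) aggregation of recombinant human K18 P301L tau, 15 uM unlabeled with 0.24 uM labeled, pH 7 acetate buffer, 6 hr at 37 C with compound. Fibrils quantified by 30 uM ThT fluorescence after 1 hr ambient incubation.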
KDM4E inh: JMJD2E (human) inhibition; B2RXH2; JMJD2E catalytic domain, FDH-coupled NADH fluorescence (FDH is formaldehyde dehydrogenase); Potency, µM (titrated, usually from 57.1 µM), inactives show at the highest dose activity change, negative = inhibition, most hits filed as inhibitors; 1.6% of 230,000 active; AID 2147; active means well fitted inhibition curve with a large enough effect, not every such curve was filed as active; inconclusive means small, poorly fitted or top-dose-only effect, or another doubt; inactive means no such curve, though single readings can be large or run the other way;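 further: potency means the concentration at half of the fitted maximal effect; 0% = wells with enzyme and -100% = buffer wells without enzyme; nearly all actives have a fitted effect of over 50% in size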
Target sequence (B2RXH2 1-337 limits assumed): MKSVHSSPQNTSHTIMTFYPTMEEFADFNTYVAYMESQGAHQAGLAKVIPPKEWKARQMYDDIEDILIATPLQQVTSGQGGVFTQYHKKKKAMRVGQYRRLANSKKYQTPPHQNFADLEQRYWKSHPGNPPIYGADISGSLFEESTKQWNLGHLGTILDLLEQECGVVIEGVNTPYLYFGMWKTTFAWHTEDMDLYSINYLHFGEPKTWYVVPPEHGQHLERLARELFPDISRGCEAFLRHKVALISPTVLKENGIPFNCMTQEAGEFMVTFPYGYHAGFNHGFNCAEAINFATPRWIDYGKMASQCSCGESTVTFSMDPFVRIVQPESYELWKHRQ
Coupling enz: inhibits coupling enzyme system, counter-screen for aldolase hits; coupling enzyme system counterscreen, AmpLite Red fluorescence; activity change, negative = inhibition, % at 58.2 µM, hits read low; 0.67% of 290,000 active; in the data active means activity change below about -30%
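Counterscreen of the coupled detection system alone, without aldolase: glyceraldehyde-3-phosphate coupling enzymes plus AmpLite Red readout. Compounds at 57.5 uM final, 10 min RT preincubation, 20 min RT reaction, fluorescence 525/598 nm.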
* hit, by the source's call; ? = inconclusive; nt = no result given; [ ] = remark or other dose. The list is not random: actives were taken first. Their share in the collection is about 3%. Unless noted, the call rests on the fitted dose curve; in most records, active means well fitted curve in the direction sought with a large enough effect; inconclusive means small, poorly fitted or top-dose-only effect, or another doubt; inactive means no such curve, though single readings can be large; an effect the other way counts as inactive or inconclusive. Unless noted, on the % scale 0 is the no-effect control and ±100 the full control effect.

SMILES	Tau fibril FP	Tau fluor cs	Tau fibril ThT	KDM4E inh	Coupling enz
Cc1onc(-c2ccccc2Cl)c1C(=O)c1ccccc1	-1%	-13%	-5%	-2%	1
O=C(/C=C/c1ccc(O)c(O)c1)NC(=O)c1ccccc1O	9%	-29%	?	14µM*	2
Cc1cc(C(=O)Nc2nc(-c3ccccn3)cs2)ccc1[N+](=O)[O-]	6%	?	11µM*	?	-5
COc1c(C)cc(S(=O)(=O)Nc2cccc(-c3ccc(N4CCOCC4)nn3)c2)c(C)c1C	-1%	-29%	-7%	nt	nt
COc1cc(/C=C/c2ccc3c([N+](=O)[O-])cccc3n2)ccc1OCC(=O)O	-1%	-16%	3.2µM*	-3%	5
Cc1nc2c(C(=O)NCCc3ccc(Cl)cc3)c[nH]n2c(=O)c1Cc1ccc(Cl)cc1	-12%	?	28µM*	nt	nt
COc1ccc(OC)c(/C=N/NC(=O)CNC(=O)c2cccc3ccccc23)c1	nt	nt	nt	nt	-34*
Fc1ccc(Nc2ccc3ccccc3n2)c(F)c1	10%	-21%	-5%	22µM*	-1
CC(=O)c1ccc(-c2cccc(C3C4C=CCCC4(C)C(=O)N3Cc3ccccc3)c2)cc1 (configuration not stated)	nt	nt	nt	nt	1
O=C1c2ccccc2C(=O)N1/N=C/c1ccc(O)c(O)c1O	6.3µM*	?	4µM*	2.2µM*	-68*
CCN1C(=O)[C@H]2[C@H]3[C@H](O)[C@H](O)C/C(=N/O[C@@H](C)c4cn([C@H]5COC[C@H]5O)nn4)[C@@H]3CC[C@@H]2C1=O	2%[11.6 µM]	-4%[11.6 µM]	-8%[11.5 µM]	nt	-1
Oc1ccc(/C=N/N2CCOCC2)c(O)c1O	10µM*	-27%	8.9µM*	25µM*	-48*
CC(C)c1ccc(N2C(=O)CC(Sc3ncn[nH]3)C2=O)cc1 (configuration not stated)	-7%	-9%	-16%	1.6µM*	5
O=C(Nc1nnc(S(=O)(=O)N2CCN(c3ccc(F)cc3)CC2)s1)c1ccc(Cl)cc1	-8%	-22%	?	nt	nt
CCCCCCCCCCN1CCOCCOCCN(CCCCCCCCCC)CCOCCOCC1	nt	nt	nt	nt	-2
Cc1cc2ccccn2c1C(=O)c1ccc(N/N=C/c2ccc(C(=O)O)cc2)c([N+](=O)[O-])c1	-6%	-28%	3.2µM*	-17%	6
Fc1ccc(Nc2nc(SCc3ccccc3F)nc3ccccc23)cc1	7.9µM*	?	?	nt	nt
C[C@H]1Cc2c(-c3ccccc3)nc3c(c2CO1)CN(S(=O)(=O)c1ccc2c(c1)OCCN2C)CC3	2%[11.6 µM]	8%[11.6 µM]	10%[11.5 µM]	-1%[11.4 µM]	2
O=C(Nc1ccc(F)cc1F)c1cc2ccc3cccnc3c2[nH]1	-10%	-2%	?	nt	nt
CCN(C(=S)Nc1cccnc1)c1ccccc1	-3%	-8%	-8%	?	0
Cc1cc(NC(=O)c2sc(Nc3ccc(F)c(Cl)c3)nc2N)no1	7%	?	?	2%	1
CC(NC(=O)c1sc2cc([N+](=O)[O-])ccc2c1Cl)C(C)(C)C (configuration not stated)	?	-26%	22µM*	-29%	-3
Cc1ccc2nc(CSc3nc(C)ccc3C#N)[nH]c2c1	2%	?	11µM*	?	-9
COc1ccc(N/C=C/C(=O)c2ccc3c(c2)OCO3)cc1OC	-5%	?	5µM*	-17%	2
Cc1nn(-c2ccccc2)c2c1C1(C(=O)N(C(C)C)c3ccccc31)C(C#N)=C(N)O2 (configuration not stated)	?	?	25µM*	-12%	-55*
SMILES	Tau fibril FP	Tau fluor cs	Tau fibril ThT	KDM4E inh	Coupling enz
COc1cc(-c2cc(OC)c3c(C)oc(C)c3c(=O)c2)ccc1OC(=O)c1ccccc1C	3%	-15%	?	nt	nt
O=C(Nc1ccc(N2CCN(C(=O)c3ccccc3)CC2)cc1)c1ccc([N+](=O)[O-])o1	4%	?	4.5µM*	-26%	-10
C=CCN1c2ccccc2[C@]23C[C@@H](C(=O)OC)N(S(=O)(=O)c4ccc(Br)cc4)C2=NC(C(=O)OC)=C(C(=O)OC)[C@H]13	-8%[11.6 µM]	-4%[11.6 µM]	3%[11.5 µM]	11%[11.4 µM]	3
COc1ccc(C(=O)N2CC(=O)Nc3ccc(F)cc3C2c2ccc(F)cc2)c(OC)c1 (configuration not stated)	-3%	-17%	-13%	nt	nt
Clc1ccc(-c2csc(NNC3=NCCCCC3)n2)cc1	?	?	32µM*	2%	-2
c1ccc2c(c1)CCN(C1=Nc3cccc4cccc1c34)C2	-14%	-14%	16µM*	?	-25
COc1ccc(OC)c(/C=N/N(C)c2ccccc2)c1	5%	11µM*[quencher]	13µM*	3%	-1
Cc1cc(C)c2ccc(N)nc2c1O	4%	-4%	-2%	25µM*	1
CCCCCOc1ccc(C(=O)N(Cc2ccccc2)C2CCS(=O)(=O)C2)cc1 (configuration not stated)	10%	-6%	-10%	nt	nt
CCn1c(CNc2ccc(OC)cc2)nnc1SCC(=O)N1CCCc2ccccc21	0%	-13%	?	1%	-28
CC1=NN(c2ccccc2)C(=O)C1N=Nc1ccc(C)cc1 (configuration not stated)	-2%	-12%	-20%	-1%	1

Screening data as filed in PubChem.
